The results in this text go back to ChEMBL document CHEMBL4296182, “CO-ADD screening of NIH NCI Diversity Set V”.

For part of these data: Entries with a potency or affinity are not part of this list.

One experiment deals with Staphylococcus aureus. In words: Antibacterial activity against Staphylococcus aureus MRSA ATCC 43300 (CO-ADD:GP_020); MIC in CAMBH media using NBS plates, by Resazurin F(560/590). Format: functional. The settings on record: Concentration 20 uM, ASSAY_TEST Inhibition of Bacterial Growth, detection method Resazurin, Fluorescence (ex560/em590), MEDIA CAMHB, plate type 384well, CORNING #3640, time 18 hr.

In a further experiment the test system is Acinetobacter baumannii. In words: Antibacterial activity against Acinetobacter baumannii ATCC 19606 (CO-ADD:GN_034); MIC in CAMBH media using NBS plates, by Resazurin F(560/590). Type of experiment: functional. Particulars: Concentration 20 uM, ASSAY_TEST Inhibition of Bacterial Growth, detection method Resazurin, Fluorescence (ex560/em590), MEDIA CAMHB, plate type 384well, CORNING #3640, time 18 hr.

The next experiment deals with Escherichia coli. In words: Antibacterial activity against Escherichia coli ATCC 25922 (CO-ADD:GN_001); MIC in CAMBH media using NBS plates, by Resazurin F(560/590). Type of experiment: functional. Particulars: Concentration 20 uM, ASSAY_TEST Inhibition of Bacterial Growth, detection method Resazurin, Fluorescence (ex560/em590), MEDIA CAMHB, plate type 384well, CORNING #3640, time 18 hr.

The next experiment deals with Klebsiella pneumoniae. Particulars: Concentration 20 uM; ASSAY_TEST Inhibition of Bacterial Growth; detection method Absorption (OD600); MEDIA CAMHB; plate type 384well; NBS; CORNING #3640; time 18 hr.
In a further experiment the test system is Candida albicans. Particulars: 20 µM.
For another experiment, the system named is Cryptococcus neoformans. The settings on record: Concentration 20 uM; ASSAY_TEST Inhibition of Fungal Growth; detection method Resazurin; Absorption (OD600-OD570); plate type 384well; NBS; CORNING #3640.

Consider `COc1ccc2c(=O)cc(-c3cccnc3)oc2c1OC`, for which the Inhibition in the experiment with Staphylococcus aureus is 4.17%; with Acinetobacter baumannii it was 8.21%; with Escherichia coli, 2.42%; in the experiment on Klebsiella pneumoniae, 26.45%; in the experiment with Candida albicans, 9.13%; in the experiment with Cryptococcus neoformans, -11.85%.

As to `O=c1cc(-c2ccccc2)oc2ccc(O)cc12` [6-HYDROXYFLAVONE], the Inhibition is -4.33% with Staphylococcus aureus; -2.45% in the experiment with Acinetobacter baumannii; -5.6% in the experiment on Escherichia coli; 8.45% in the experiment with Klebsiella pneumoniae; 7.78% in the experiment on Candida albicans; -10.88% in the experiment with Cryptococcus neoformans.

Turning to `CC(C)(NC(=O)c1cc(Cl)c2ccccc2c1O)C(=O)O`, the Inhibition amounted to 9.7% with Staphylococcus aureus; 5.56% in the experiment with Acinetobacter baumannii; 13.46% in the experiment with Escherichia coli; 19.28% with Klebsiella pneumoniae; 5.1% in the experiment with Candida albicans; 0.69% in the experiment with Cryptococcus neoformans.

Turning to `Fc1ccc(-c2cc(-c3cccs3)cc(-c3ccccc3)n2)cc1`, the Inhibition in the experiment with Staphylococcus aureus was 2.48%; with Acinetobacter baumannii, 12.33%; with Escherichia coli, -3.88%; in the experiment with Klebsiella pneumoniae it was 7.87%; in the experiment with Candida albicans, 6.36%; in the experiment with Cryptococcus neoformans, -7.45%.

In the case of `Cc1ccc(Nc2nnc(-c3ccc4c(c3)OCO4)o2)c(C)c1`, the Inhibition in the experiment with Staphylococcus aureus is 30.86%; with Acinetobacter baumannii, -8.42%; in the experiment with Escherichia coli, 5.86%; in the experiment on Klebsiella pneumoniae, 21.23%; in the experiment on Candida albicans it was 28.8%; in the experiment with Cryptococcus neoformans, -3.73%.

For `N=C(N)Nc1ccc(NC(=N)N)cc1`, the Inhibition in the experiment on Staphylococcus aureus is 18.17%; in the experiment on Acinetobacter baumannii it was -6.06%; in the experiment on Escherichia coli, 9.96%; in the experiment with Klebsiella pneumoniae it was 17.17%; in the experiment with Candida albicans, -1.51%; in the experiment with Cryptococcus neoformans, -0.62%.

With `Cc1nc2nc(C(F)(F)F)[nH]c2nc1C`, the Inhibition in the experiment on Staphylococcus aureus is 10.93%; in the experiment with Acinetobacter baumannii it was 9.55%; in the experiment on Escherichia coli it was -5.58%; with Klebsiella pneumoniae, 7.77%; in the experiment with Candida albicans it was 3.03%; in the experiment on Cryptococcus neoformans, -5.2%.

With `CCOc1ccc(NC(=O)Nc2cc(C(C)C)ccc2C)cc1`, the Inhibition in the experiment with Staphylococcus aureus is -18.22%; with Acinetobacter baumannii, 0.23%; with Escherichia coli it was -12.49%; in the experiment with Klebsiella pneumoniae, 0.84%; in the experiment with Candida albicans, 0.78%; in the experiment with Cryptococcus neoformans, 21.16%.

`NS(=O)(=O)c1cc2c(cc1Cl)NC(Cc1ccccc1)NS2(=O)=O` (stereo not given) [BENZYLHYDROCHLOROTHIAZIDE]: the Inhibition in the experiment with Staphylococcus aureus was 8.57%; with Acinetobacter baumannii, 4.78%; with Escherichia coli, 13.54%; in the experiment on Klebsiella pneumoniae, 17.47%; in the experiment with Candida albicans, 3.24%; in the experiment on Cryptococcus neoformans, -10.94%.

On to `Nc1ccc(NC(=O)Nc2ccc(N)cc2)cc1`, for which the Inhibition was -0.09% in the experiment on Staphylococcus aureus; -11.79% with Acinetobacter baumannii; 5.61% in the experiment on Escherichia coli; 0.94% in the experiment with Klebsiella pneumoniae; -2.34% with Candida albicans; -9.22% in the experiment on Cryptococcus neoformans.

Regarding `C=CCNC(=O)C1COc2ccccc2O1` (stereo not given), the Inhibition with Staphylococcus aureus was -8.47%; in the experiment on Acinetobacter baumannii it was -14.67%; in the experiment on Escherichia coli, 0.51%; with Klebsiella pneumoniae it was 7.35%; with Candida albicans, 1.99%; with Cryptococcus neoformans, -7.01%.

With `S=C(SCc1cc(Cl)cc2c1OCOC2)N1CCSCC1`, the Inhibition in the experiment with Staphylococcus aureus is 8.1%; in the experiment with Acinetobacter baumannii, -7.54%; in the experiment with Escherichia coli it was 10.68%; in the experiment with Klebsiella pneumoniae, 22.79%; with Candida albicans, 13.5%; in the experiment with Cryptococcus neoformans, 0.8%.

On to `CC1=CC2(C)NC(=O)C(C)C12` (stereo not given), for which the Inhibition in the experiment on Staphylococcus aureus is 9.76%; in the experiment on Acinetobacter baumannii, -10.3%; in the experiment with Escherichia coli, 6.64%; in the experiment on Klebsiella pneumoniae, 6.26%; in the experiment with Candida albicans it was -0.72%; with Cryptococcus neoformans it was -9.55%.

As to `COc1ccc2[nH]c(-c3ccccc3)cc2c1`, the Inhibition in the experiment on Staphylococcus aureus was 9.9%; in the experiment on Acinetobacter baumannii it was 3.58%; in the experiment on Escherichia coli, 0.95%; with Klebsiella pneumoniae, 16.65%; in the experiment with Candida albicans it was 6.65%; in the experiment with Cryptococcus neoformans it was -9.39%.

Regarding `COc1c(O)ccc2c1CN1CCc3cc4c(cc3C1C2)OCO4` (stereo not given), the Inhibition in the experiment on Staphylococcus aureus was 12.64%; in the experiment with Acinetobacter baumannii it was 10.47%; in the experiment with Escherichia coli, 3.09%; in the experiment on Klebsiella pneumoniae, 10.21%; in the experiment on Candida albicans, -2.64%; in the experiment on Cryptococcus neoformans it was -12.68%.

Take `CCCOc1nc2c(c(=O)n(C)c(=O)n2C)n1C`: the Inhibition with Staphylococcus aureus was 17.4%; with Acinetobacter baumannii, 10%; in the experiment on Escherichia coli it was 3.82%; in the experiment with Klebsiella pneumoniae, -6.25%; in the experiment with Candida albicans, 1.36%; in the experiment with Cryptococcus neoformans, -4.51%.

Turning to `CCCCCOc1ccc(N2C(=O)C(C)CNC2=S)cc1` (stereo not given), the Inhibition in the experiment on Staphylococcus aureus was 15.96%; in the experiment with Acinetobacter baumannii it was 8.82%; in the experiment with Escherichia coli it was 2.34%; in the experiment on Klebsiella pneumoniae, 9.59%; with Candida albicans, -1.3%; in the experiment with Cryptococcus neoformans, -8.51%.

`CCOC(=O)c1cc2c(OC)c(OC)ccc2c2ncc(C#N)c(O)c12`: the Inhibition was 2.33% in the experiment on Staphylococcus aureus; 4.98% in the experiment with Acinetobacter baumannii; -22.93% in the experiment with Escherichia coli; 0.73% with Klebsiella pneumoniae; 5.12% with Candida albicans; 44.69% in the experiment on Cryptococcus neoformans.

Regarding `O=C(O)c1nn(-c2ccccc2-c2nnc(O)nc2O)c(=O)[nH]c1=O`, the Inhibition was 28.61% in the experiment on Staphylococcus aureus; 10.46% with Acinetobacter baumannii; 9.27% in the experiment with Escherichia coli; 22.91% in the experiment with Klebsiella pneumoniae; 1.7% with Candida albicans; 4.78% in the experiment with Cryptococcus neoformans.

As for `CC(=O)[C@H]1CC[C@H]2[C@@H]3CCC4=CC(=O)C=C[C@]4(C)[C@H]3C(=O)C[C@]12C`, the Inhibition with Staphylococcus aureus was 11.15%; in the experiment on Acinetobacter baumannii, -7.04%; in the experiment with Escherichia coli, -4.55%; with Klebsiella pneumoniae, 23.74%; in the experiment with Candida albicans it was 4.8%; with Cryptococcus neoformans, -6.32%.

As to `O=C(Nc1cccc2c1N(C(=O)c1ccco1)CCC2)c1ccco1`, the Inhibition in the experiment on Staphylococcus aureus is 23.38%; in the experiment on Acinetobacter baumannii it was 8.42%; with Escherichia coli it was 4.6%; with Klebsiella pneumoniae, 13.8%; in the experiment on Candida albicans, -1.4%; in the experiment with Cryptococcus neoformans, -2.48%.

For the molecule `C=C(C)c1nc(Oc2ccccc2)nc(Oc2ccccc2)n1`, the Inhibition in the experiment with Staphylococcus aureus was 19.07%; with Acinetobacter baumannii, 6.26%; with Escherichia coli, 6.34%; in the experiment on Klebsiella pneumoniae, 11.06%; in the experiment on Candida albicans, 0.6%; in the experiment with Cryptococcus neoformans, -9.97%.

For `Sc1nccn1-c1ccccc1Cl`, the Inhibition with Staphylococcus aureus was 5.33%; in the experiment with Acinetobacter baumannii, 14.25%; in the experiment with Escherichia coli, -3.3%; with Klebsiella pneumoniae, 6.92%; in the experiment on Candida albicans it was 3.82%; with Cryptococcus neoformans, -5.04%.

Turning to `NC(=O)C1=CC2C3C=CC2(O)C(=O)OC3O1` (stereo not given), the Inhibition is -0.72% with Staphylococcus aureus; 9.98% with Acinetobacter baumannii; -7.05% with Escherichia coli; 15.67% with Klebsiella pneumoniae; 3.39% in the experiment with Candida albicans; 2.22% in the experiment on Cryptococcus neoformans.

With `Cc1c(C#N)c2n(c1C)CCCC(=O)N2`, the Inhibition in the experiment on Staphylococcus aureus was found to be 39.05%; in the experiment on Acinetobacter baumannii, 3.89%; in the experiment on Escherichia coli, 19.57%; in the experiment on Klebsiella pneumoniae, 7.55%; with Candida albicans, 10.6%; in the experiment on Cryptococcus neoformans it was 5.76%.
